# Assay outcomes (PubChem BioAssay)
# A selection: hits, their analogues and other compounds. The true share with any hit is near 19%.
# TDP1 inh: qHTS Assay for Inhibitors of Tyrosyl-DNA Phosphodiesterase (TDP1); recombinant TDP1, AlphaScreen DNA substrate cleavage; Potency, µM (highest dose often 130 µM), inactives show at the top dose activity change, negative = inhibition, most hits filed as inhibitors; 350,000 compounds, 0.28% hits; Tyrosyl-DNA phosphodiesterase 1 (Homo sapiens), Q9NUW8; note: nearly all actives have a fitted effect of over 40% in size
# Target sequence (Q9NUW8 whole entry, looked up): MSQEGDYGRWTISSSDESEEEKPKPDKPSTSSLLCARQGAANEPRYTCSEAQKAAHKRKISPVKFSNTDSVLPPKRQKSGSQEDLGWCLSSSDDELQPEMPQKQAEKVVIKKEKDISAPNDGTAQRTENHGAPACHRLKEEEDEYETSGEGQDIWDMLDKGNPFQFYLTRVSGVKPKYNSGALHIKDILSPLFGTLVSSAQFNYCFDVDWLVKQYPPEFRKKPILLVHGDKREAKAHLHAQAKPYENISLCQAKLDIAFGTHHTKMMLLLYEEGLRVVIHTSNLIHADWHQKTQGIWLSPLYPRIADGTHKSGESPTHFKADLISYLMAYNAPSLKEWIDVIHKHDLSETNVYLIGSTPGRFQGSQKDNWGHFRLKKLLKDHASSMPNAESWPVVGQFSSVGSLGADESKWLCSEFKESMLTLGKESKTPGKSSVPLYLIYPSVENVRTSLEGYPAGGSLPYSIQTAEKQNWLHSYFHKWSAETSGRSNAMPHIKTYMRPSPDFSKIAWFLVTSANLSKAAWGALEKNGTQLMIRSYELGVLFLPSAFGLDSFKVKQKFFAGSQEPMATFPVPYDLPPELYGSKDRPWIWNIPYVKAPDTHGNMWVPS
#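 Compounds were preincubated with Tdp1 (1 nM final) for 15 min at room temperature before substrate (15 nM final) started a 5 min reaction; beads (10 ug/ml final) were then added for 10 min before AlphaScreen detection.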
# RORgamma inh: qHTS for inhibitors of ROR gamma transcriptional activity. Nuclear receptor ROR-gamma (Mus musculus), P51450. Drosophila S2 Gal4-RORgamma UAS-luciferase reporter, 20 h. Potency, µM (series often up to 53.6 µM), for the others: top-dose activity change, negative = inhibition, usual class: inhibitors. 310,000 compounds, 5.4% hits. AID 2551, 2010; note: nearly all actives have a fitted effect of over 60% in size
#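 Schneider cells (Drosophila), stable Gal4 DBD–ROR gamma + UAS-luc; 1 hr cmpd preincubation; Cu2+ induction 700 uM final; 20 hr ambient; luminescence.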
# TDP1 cell CPT: qHTS for Inhibitors of human tyrosyl-DNA phosphodiesterase 1 (TDP1): qHTS in cells in presence of CPT. chicken DT40 Tdp1-/-;hTDP1 cells + 20 nM CPT, ATP luminescence, 48 h. Potency, µM (titrated, usually from 46.2 µM), inactives show at the highest dose activity change, negative = growth inhibition, usual class: inhibitors. 420,000 compounds, 12% hits. AID 686979, 2013; note: nearly all actives have a fitted effect of over 55% in size
#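 Chicken DT40 Tdp1-/- cells complemented with human TDP1, 400 cells/well, exposed to compounds plus 20 nM camptothecin for at least 48 h at 37 C; viability read as ATP content by CellTiter-Glo luminescence.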
# Gal4-VP16 FLuc: VP16 counterscreen qHTS for inhibitors of ROR gamma transcriptional activity. Drosophila S2 Gal4-VP16 UAS-luciferase, luminescence, 20 h. Potency, µM (highest dose often 53.6 µM), for the others: at the highest dose activity, negative = inhibition, most hits filed as inhibitors. 310,000 compounds, 3.5% hits. AID 2546, 2010;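 note: Gal4-VP16 expression switched on by copper sulfate through the metallothionein promoter; nearly all actives have a fitted effect of over 50% in size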
# DT40 TDP1 no CPT: qHTS for Inhibitors of human tyrosyl-DNA phosphodiesterase 1 (TDP1): qHTS in cells in absence of CPT. Potency, µM (highest dose often 46.2 µM), for the others: at the top dose activity change, negative = growth inhibition, most hits filed as inhibitors. 420,000 compounds, 15% hits. DT40 Tdp1-/- hTDP1 cells, no CPT, ATP luminescence, 48 h. AID 686978, 2013; note: nearly all actives have a fitted effect of over 55% in size
#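 DT40 Tdp1-/-;hTDP1 cells, no CPT (DMSO vehicle only), 400 cells/well; compounds pin-transferred; ≥48 hr, 37 °C; CellTiter-Glo 30 min RT dark, luminescence read.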
# The depositor's hits bear a star; ? = inconclusive; . = no result shown; [ ] = remark or other dose. Calls come from the whole dose curve; as a rule, active = well fitted curve in the direction sought with a large enough effect; inconclusive = small, poorly fitted or top-dose-only effect, or another doubt; inactive = no such curve, though single readings can be large; an effect the other way counts as inactive or inconclusive. % is set by controls: 0 for no effect and ±100 for the full control effect; potency is the fitted concentration of half-maximal effect.
SMILES,TDP1 inh,RORgamma inh,TDP1 cell CPT,Gal4-VP16 FLuc,DT40 TDP1 no CPT
CCc1nnc(NC(=O)c2cc(-c3ccccn3)nc3ccc(Br)cc23)s1,2%,20µM*,0%,?,-12%
NC(=O)CC(NC(=O)Cc1ccc(Cl)cc1)c1ccc(N2CCN(c3ccccn3)CC2)c([N+](=O)[O-])c1 (configuration not stated),.,-2%,?,1%,?
CC(C)(C)c1ccc(C(=O)NC(CC(=O)O)c2ccc(OC3CCCC3)cc2)cc1 (configuration not stated),.,22%,1%,1%,-17%
O=C(O)CC1(CC(=O)Nc2ccccc2C(=O)c2ccccc2)CCCC1,8%,30%,-1%,-4%,-14%
O=C(c1cnc2ccccn2c1=O)N1CCc2ccccc21,-2%,13%,-16%,12%,-14%
Cc1ccc2nc(SCC(=O)c3c(C)[nH]c4ccccc34)[nH]c2c1,1%,-5%,23µM*,-6%,18µM*
CCOC(=O)c1c(NC(=O)Nc2ccccc2)sc(C)c1C,2%,-24%,?,-2%,?
N/C(Cn1cncn1)=N\NC(=O)C(=O)Nc1ccc(Cl)cc1Cl,8%,10µM*,5%,?,-1%
COc1ccc(C(=O)Nc2cc(OC)c(Cl)cc2Cl)cc1,9%,11%,3%,-17%,23µM*
O=C(Cn1nnc2c(cnn2-c2ccccc2)c1=O)NCc1cccs1,0%,-3%,?,24%,23µM*
CCC1CCCCN1CCCNC(=O)C1CCN(Cc2nc(-c3ccc(Cl)cc3)oc2C)CC1 (configuration not stated),4%,-11%,3.7µM*,-12%,2.6µM*
CCOc1ccc(-c2nc(CSCC(=O)NCCc3ccccc3)c(C)o2)cc1,5%,.,?,.,18µM*
Cc1nn(Cc2ccc(C(=O)N3CCCC3)o2)c(C)c1[N+](=O)[O-],4%,.,-16%,.,18%
Cc1ccc(S(=O)(=O)c2nnn3c2nc(N2CCOCC2)c2sccc23)cc1C,-3%,.,?,.,?
Cc1ccccc1C(=O)Nc1ccc(Br)c(C)n1,7%,?,?,12%,9.2µM*
COc1cc(-c2nc(-c3ccccc3)c(-c3cccs3)[nH]2)cc(OC)c1O,10%,-22%,?,-6%,?
CC(C)Oc1cc(NC(=O)CS(=O)(=O)CC(=O)N(C)C)c(Cl)cc1Cl,.,16%,8%,0%,-7%
Cc1ccccc1C(=O)Nc1ccccn1,-1%,3%,-1%,16%,-17%
CS(=O)(=O)n1nc(-c2ccc(Cl)cc2)nc1SCc1ccccc1,1%,28%,?,0%,?
CCOc1ccccc1CNC(=O)Cn1cc2c(n1)-c1c(oc(C(=O)N3CCCC3)c1C)CC2,8%,.,13µM*,.,13µM*
COc1ccccc1C(=O)C1CCCN(C(=O)c2ccc3c(c2)OCCO3)C1 (configuration not stated),0%,4%,-23%,-12%,?
Cc1ccc(Cl)cc1NC(=S)N(CCCN1CCOCC1)Cc1ccccn1,3%,-36%,-1%,-4%,-1%
CC1(C)CC(=O)c2cc(OCC(=O)NCCCN3CCN(c4ccc(F)cc4)CC3)ccc2O1,8%,12%,11µM*,-10%,?
O=C(Nc1ccc(CN2CCS(=O)(=O)CC2)cc1)c1ccccc1,.,1%,9%,-3%,-4%
CC(C)CC(=O)NC(=S)N1CCN(c2ccc([N+](=O)[O-])cc2Cl)CC1,3%,3.5µM*,?,?,?
SMILES,TDP1 inh,RORgamma inh,TDP1 cell CPT,Gal4-VP16 FLuc,DT40 TDP1 no CPT
Cn1nnnc1SCCCNCc1ccccc1OCc1ccccc1Cl,1%,.,5.2µM*,.,4.6µM*
O=C(NCCN1CCN(c2ccccc2)CC1)c1cccn2c(=O)c3cc(Cl)ccc3nc12,9%,14%,?,-15%,18µM*
COc1cc(OC)c(/C=C/c2c3ccccc3cc[n+]2C)c(OC)c1,.,.,0.32µM*,.,0.089µM*
COc1ccc(NC(=O)Nc2cn(CC(C)C)c(=O)c3ccccc23)c(OC)c1,0%,.,?,.,?
O=C(N/N=C/c1cccs1)c1ccc2c(c1)OCO2,1%,14µM*,-10%,?,-26%
CCOC(=O)N1CCN(c2ncc3c(n2)CC(c2ccc(Cl)cc2)CC3=O)CC1 (configuration not stated),-2%,.,.,.,.
CC(=O)N1CCN(c2ccnc3cc(Cl)ccc23)CC1,1%,14%,-13%,-5%,-28%
O=C1C(NS(=O)(=O)c2cccs2)=C(N2CCOCC2)C(=O)c2ccccc21,5%,-23%,?,-13%,?
CCc1ccccc1-n1cnc2cc(C(=O)NC3CCCCCC3)ccc21,10%,.,?,.,23µM*
N#C/C(=C/c1cn(-c2ccccc2)nc1-c1cccc(OCc2ccccc2)c1)C(=O)NCCCn1ccnc1,8%,?,?,?,?
COC(=O)c1ccc(NC(=S)N2CCN(Cc3cccc(C)c3)CC2)cc1,6%,11µM*,-3%,?,-11%
O=C(c1cc2cc(Cl)ccc2o1)N1CCCCCC1,10%,.,-28%,.,?
Cc1ccc(Cl)cc1N1CCN(C(=O)c2c(C)oc3ncnc(N4CCOCC4)c23)CC1,3%,.,?,.,?
N=C1SCC(=O)N1c1ncc(Cc2cccc(Cl)c2)s1,8%,0.35µM*,?,0.89µM*,?
C/C(Cc1ccccc1)=N\NC(=O)c1cc(C(C)(C)C)[nH]n1,5%,-2%,6%,-3%[10 µM],-21%
CC1(c2ccccn2)Nc2ccccc2-c2nc3ccccc3n21 (configuration not stated),4%,-14%,18µM*,0%,16µM*
COc1ccc(CNC(=O)c2sccc2C)cc1,0%,-14%,-13%,-11%,-2%
Cc1nn(C(C)C(=O)N2CCN(c3ccccn3)CC2)c(=O)c2cc3occc3n12 (configuration not stated),-2%,29%,-4%,4%,-6%
O=C(NNC(=O)C(c1ccccc1)c1ccccc1)c1ccccc1O,.,.,18µM*,.,?
